“And” between values parts separate entries of the source, which are not always exact repeats. Equal entries are not always repeated. A number with no mark means an inactive call. Results filed as inconclusive are left out. Entries that show only a call come without a potency. The source made the active and inactive calls. Unless noted, the call rests on the fitted dose curve; in most records, active means well fitted curve in the direction sought with a large enough effect; inconclusive means small, poorly fitted or top-dose-only effect, or another doubt; inactive means no such curve, though single readings can be large; an effect the other way counts as inactive or inconclusive.
Key:
[1] = AP1 Signaling Pathway (AID 357; active means well fitted curve in either direction with a large enough effect, not every such curve was filed as active;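 further: ME-180 reporter cells stimulated with EGF at its EC50 level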)
In short: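 Cells are seeded overnight, exposed to compound titrations and an EC50 level of EGF for 5 hours at 37 °C, then loaded with CCF4 dye for 2.5 hours. Beta-lactamase activity under the AP-1 element is read as a blue/green ratio.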

[2] = target: Cytochrome P450 1A2 (Homo sapiens) (UniProt P05177); assay: p450-cyp1a2 (AID 410; calls by dose curve; further: potency means the concentration at half of the fitted maximal effect)
In short: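 Luminescent readout of luciferin formed from Luciferin-ME by human CYP1A2; data normalized against complete inhibition by 57 uM furafylline. Enzyme 20nM, substrate 100uM at Km, 100mM KPO4 buffer, 60 min reaction at room temperature.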

[3] = NFAT Signaling Pathway (AID 444; active means well fitted curve in either direction with a large enough effect, not every such curve was filed as active;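 further: carbachol stimulus at about its EC50 of 1 µM final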); settings: Jurkat NFAT-bla M1, carbachol, beta-lactamase ratio, 5 h
In short: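 Read-out: CCF4 FRET ratio (460 nm/530 nm) after 1 h RT dye loading, used for %activity and AC50 from titration series. Cells: Jurkat NFAT-β-lactamase/M1 line, treated with compound plus 1 uM carbachol for 5 h, 37 °C.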

[4] = Stat Signaling Pathway (AID 446; active means well fitted curve in either direction with a large enough effect, not every such curve was filed as active;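 further: ME-180 cervical cancer cells given 40 pM IL-6 alongside compound; SIE-controlled beta-lactamase reporter measured as 460/530 nm FRET emission ratio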)
In short: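 IL-6/STAT signaling read in ME-180 cells via an SIE beta-lactamase reporter. Stimulus was 40 pM IL-6 (its AC50) for 5 hrs, so both activation and inhibition register.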

[5] = target: Glucocorticoid receptor (Homo sapiens) (UniProt P04150); assay: GR-GFP Redistribution (AID 450;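 active means compounds whose dose series gives a full or clear partial fitted curve of increased nuclear translocation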; further: potency means the concentration at half of the fitted maximal effect); settings: U2OS GR-GFP nuclear translocation, laser cytometry, 2 h
[6] = target: Glucocorticoid receptor (Homo sapiens) (UniProt P04150); assay: GR-EFC Redistribution (AID 451; calls by dose curve; further: potency means the concentration at half of the fitted maximal effect); settings: CHO-K1 GR-EFC translocation, beta-gal luminescence, 2 h
In short: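 Translocation of GR-ED fusion to nuclear EA restores b-gal, read by luminescence after 1 h room-temperature detection. Engineered CHO-K1 biosensor cells, 1,000/well, exposed 2 h at 37 C to titrations up to 46 uM final.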

[7] = target: Cytochrome P450 3A4 (Homo sapiens) (UniProt P08684); assay: qHTS Assay for Activators of Cytochrome P450 3A4 (AID 885); further: nearly all actives have a fitted effect of over 65% in size
In short: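 Quantitative HTS format: compounds preincubated with 20nM human CYP3A4 and Luciferin-PPXE substrate at KM, reaction started by NADPH regeneration, stopped after 60 min, luciferase luminescence read 20 min later.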

[8] = target: Cytochrome P450 2D6 (Homo sapiens) (UniProt P10635); assay: qHTS Assay for Inhibitors and Substrates of Cytochrome P450 2D6 (AID 891); further: potency means the concentration at half of the fitted maximal effect; nearly all actives have a fitted effect of over 60% in size
In short: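 Human CYP2D6 (5 nM) with 30 uM Luciferin-ME EGE (at Km) in 100 mM KPO4, compound preincubated 10 min, then NADPH regeneration system for 60 min at room temperature. Luciferin read by luminescence; normalized to 1.43 uM quinidine.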

[9] = qHTS Assay for Identification of Small Molecule Agonists for Hypoxia Response Element Signaling Pathway (AID 914; active means well fitted activation curve with a large enough effect in the signal ratio, with a control signal flat, not every such curve was filed as active; the % refers to the signal ratio); settings: ME-180 (cervical carcinoma) HRE-bla reporter, beta-lactamase ratio, CoCl2, 17 h; activation: hits give high values
In short: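 Reporter activity (beta-lactamase, CCF4 460nm/530nm ratio) in HRE-bla ME-180 cells is recorded after 17 h compound exposure with EC50 CoCl2 at 37 degrees Celsius. AC50 values come from titration data.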

[10] = qHTS Assay for Identification of Small Molecule Antagonists for Thrombopoietin (TPO) Signaling Pathway (AID 918); settings: TPO-dependent cell signaling reporter, antagonist mode; further: potency means the concentration at half of the fitted maximal effect; nearly all actives have a fitted effect of over 60% in size
In short: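 Ba/F3 (murine, hTPO-R, GPIIb-luc reporter); overnight IL-3 withdrawal; cpd + TPO 26 pM final (EC50); 24 h 37 C/5% CO2; Steadylite luminescence after 10 min RT.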

[11] = target: Muscarinic acetylcholine receptor M1 (Rattus norvegicus) (UniProt P08482); assay: qHTS Assay for Antagonists of Acetylcholine Muscarinic M1 Receptor: Kinetic Measurement of Intracellular Calcium Response (AID 943); further: nearly all actives have a fitted effect of over 75% in size; further: potency means the concentration at half of the fitted maximal effect;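 on activity change, negative = inhibition: Fluo-4 calcium signal as peak divided by basal fluorescence over 4 min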
In short: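 Rat M1-CHO cells, 2000/well, overnight → Fluo-4 no-wash dye with probenecid, 1 h 37C → compound 10 min, room temp → basal read 6 s → carbachol EC80 (100 nM) → 4 min kinetic read; peak/basal.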

[12] = target: Muscarinic acetylcholine receptor M1 (Rattus norvegicus) (UniProt P08482); assay: qHTS Assay for Antagonists of Acetylcholine Muscarinic M1 Receptor: Measurement of IP-One Response (AID 944); further: nearly all actives have a fitted effect of over 75% in size; further: potency means the concentration at half of the fitted maximal effect
In short: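 M1-CHO (rat), 2000 cells/well, overnight recovery; cpd 10 min; carbachol EC80 (200 nM), 30 min, HEPES buffer + 50 mM LiCl pH 7.4; IP-One HTRF, Ex 337, Em 620/665 nm.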

[13] = target: Pyruvate kinase (Leishmania mexicana) (UniProt Q27686); assay: qHTS Validation Assay for Inhibitors of Leishmania Mexicana Pyruvate Kinase (AID 945)
In short: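 Mutant LmPYK (E451W), 0.2 nM, plus 0.5 mM PEP and 0.1 mM ADP in 50 mM imidazole pH 7.2 containing 0.01% Tween 20 and 0.05% BSA. Incubated 1 h at room temperature; luminescence via PKLight, normalized to DMSO.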

[14] = target: Pyruvate kinase PKM (Homo sapiens) (UniProt P14618); assay: qHTS Assay for Activators of Human Muscle Pyruvate Kinase (AID 954; active means well fitted curve in the direction sought with a large enough effect, not every such curve was filed as active)
In short: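 Enzyme was run at intermediate activity so both inhibitors and activators could be detected. ATP formed from ADP and PEP by 0.1 nM human PKM2 during a 1 h room-temperature incubation was quantified by coupled luciferase luminescence.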

[15] = target: Alpha-galactosidase A (Homo sapiens) (UniProt P06280); assay: Counterscreen for Glucocerebrosidase Inhibitors: qHTS Assay for Human alpha-Galactosidase at pH 4.5 (AID 992)
In short: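 Read-out is 4-methylumbelliferone fluorescence (365 nm excitation, 440 nm emission) after a pH 10 NaOH/glycine stop. Reactions held 2 nM enzyme and 80 uM substrate at pH 4.5 for 20 min at room temperature.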

[16] = target: alpha-glucosidase (Oryza sativa, rice) (UniProt Q653V4); assay: Counterscreen for Glucocerebrosidase Inhibitors: qHTS Assay for Rice alpha-Glucosidase at pH 5.0 (AID 997)
In short: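 Rice alpha-glucosidase (4 nM final) with 400 uM 4-methylumbelliferyl-alpha-D-glucopyranoside in citrate buffer pH 5.0, 20 min at room temperature, stopped at pH 10; fluorescence 365/440 nm, compounds 0.7 nM–77 uM, AC50 from Hill fits.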

[17] = target: Alpha-galactosidase (Coffea arabica) (UniProt Q42656); assay: Counterscreen for Glucocerebrosidase Inhibitors: qHTS Assay for Coffee Bean alpha-Galactosidase at pH 5.9 (AID 998)
In short: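 Compounds were titrated from 0.7 nM to 77 uM against green coffee bean alpha-galactosidase (2 nM) using 80 uM fluorogenic 4-methylumbelliferyl substrate. After 20 min at room temperature, reactions were stopped at pH 10 and read by fluorescence.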

[18] = target: DNA dC->dU-editing enzyme APOBEC-3G (Homo sapiens) (UniProt Q9HC16); assay: qHTS for inhibitors of Vif-A3G interactions: Validation (AID 588379)
In short: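 HeLa cells stably expressing Vif and A3G-eYFP, 700 cells/well, incubated overnight at 37 deg C, then exposed to compound overnight at 37 deg C. Inhibition of Vif-mediated degradation read as increased yellow fluorescence (Ex 488/Em 500-530) by laser-scanning cytometry.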

[19] = tested on: Zika virus NS2B-NS3 protease; assay: Primary screen GU AMC qHTS for Zika virus inhibitors (AID 1347154); further: nearly all actives have a fitted effect of over 70% in size
In short: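 Fluorogenic AMC-substrate cleavage by noncovalent NS2B-NS3 protease complex (25 nM, pH 8.0 Tris buffer with Tween 20) followed for 15 minutes at room temperature (~20% conversion). Percent inhibition from ex340/em450 signal change, fitted by 4-parameter Hill equation.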

[20] = Primary qHTS for small molecule stabilizers of the endoplasmic reticulum resident proteome: Secreted ER Calcium Modulated Protein (SERCaMP) assay (AID 1508630)
In short: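 GLuc-SERCaMP-expressing SH-SY5Y cells, pretreated 16 h with compound, are challenged with thapsigargin to empty ER calcium stores; after 4 h, coelenterazine is added directly to the medium and luminescence is imaged.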

[21] = target: Mitogen-activated protein kinase 10 (Mus musculus) (UniProt Q61831); assay: JNK3 AlphaScreen Assay (AID 530; active means well fitted curve in either direction with a large enough effect, not every such curve was filed as active;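 further: kinase came from lysate of stimulated human HepG2 cells; signal reports phosphorylation of biotinylated GST-cJun 1-79 at Ser73 with 10 µM ATP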)
In short: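 Compound titrations were preincubated 15 minutes at room temperature with substrate, antibody and pre-activated JNK3-containing HepG2 lysate. Reactions were started with 10 uM ATP and stopped with EDTA-containing bead buffer for AlphaScreen detection.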

[22] = target: Rap guanine nucleotide exchange factor 3 (Homo sapiens) (UniProt O95398); assay: Confirmatory qHTS for antagonist of cAMP-regulated guanine nucleotide exchange factor 3 (EPAC1) (AID 1645880); further: nearly all actives have a fitted effect of over 55% in size
In short: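 Nucleotide exchange uses 100 nM EPAC1, 250 nM RAP1B-BODIPY-GDP and 50 uM GDP, with compounds in a concentration-titration series. After 5 min at room temperature, fluorescence (480 nm ex/540 nm em) is read every 5 min for 30 min. Data are normalized to control ATA and DMSO.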

[23] = target: Rap guanine nucleotide exchange factor 3 (Homo sapiens) (UniProt O95398); assay: Confirmatory qHTS for agonist of cAMP-regulated guanine nucleotide exchange factor 3 (EPAC1) (AID 1645881);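 further: EPAC1 catalysed release of BODIPY-GDP from Rap1B seen as fluorescence loss; nearly all actives have a fitted effect of over 75% in size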
[24] = target: Rap guanine nucleotide exchange factor 4 (Homo sapiens) (UniProt Q8WZA2); assay: Confirmatory qHTS for agonist of cAMP-regulated guanine nucleotide exchange factor 4 (EPAC2) (AID 1645884);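 further: nucleotide exchange releases bodipy-GDP from Rap1 and this lowers its fluorescence; nearly all actives have a fitted effect of over 65% in size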
[25] = target: 3',5'-cyclic-AMP phosphodiesterase 4B (Homo sapiens) (UniProt Q07343); assay: qHTS Assay for Inhibitors of PDE-IV (AID 607; active means well fitted activation curve with a large enough effect in the main read-out, with a control signal flat, not every such curve was filed as active)
In short: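 Live HEK293 cells with a modified cyclic nucleotide-gated (CNG) channel report intracellular cAMP via membrane-potential dye fluorescence (ex 535/em 590 nm). Endogenous PDE-IV was targeted. Compounds were tested at up to 22.9 uM final; RO 20-1724 100 uM served as control.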

[26] = qHTS Assay for Identification of Small Molecule Antagonists for NFkB Signaling Pathway (AID 895; active means well fitted inhibition curve with a large enough effect in the signal ratio, with a control signal flat, not every such curve was filed as active; the % refers to the signal ratio)
In short: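 Beta-lactamase reporter read-out (460 and 530 nm emission ratio, 405 nm excitation, 2 hrs substrate loading RT) after 5 hr stimulation with 10 pM TNF alpha in compound-treated NFkB-bla ME-180 cells in low-serum medium.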

[27] = qHTS Assay for Identification of Small Molecule Agonists for Thrombopoietin (TPO) Signaling Pathway (AID 917)
In short: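 IL-3-dependent murine pro-B Ba/F3 cells, stably transfected with human TPO receptor and GpIIb-promoter luciferase, are incubated 24 hrs at 37 C with test compound and 26 pM TPO; luciferase signal is read after 10 min at room temperature.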

[28] = target: Alpha-galactosidase (Coffea arabica) (UniProt Q42656); assay: Counterscreen for Glucocerebrosidase Inhibitors: qHTS Assay for Coffee Bean alpha-Galactosidase at pH 4.5 (AID 957)
In short: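 Coffee bean alpha-galactosidase 2 nM, substrate 4-MU-alpha-Gal 80 uM, pH 4.5 citrate/Tween-20, 20 min RT. Cpd titration 0.7 nM–77 uM. Stop pH 10, fluorescence 365/440 nm; Hill-equation AC50.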

[29] = target: Ubiquitin carboxyl-terminal hydrolase 1 (Homo sapiens) (UniProt O94782); assay: Inhibitors of USP1/UAF1: Pilot qHTS (AID 504865);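 further: rhodamine fluorescence freed from ubiquitin-rhodamine substrate followed over time; top concentration of the series differs between compounds; nearly all actives have a fitted effect of over 35% in size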
In short: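 Enzyme-free wells gave the negative control, while test wells held 1nM USP1/UAF1 preincubated with compound for 15 min at room temperature. Ub-Rho at 150nM final started the reaction, and fluorescence at 480/540 nm was recorded kinetically.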

Alpha-galactosidase (Coffea arabica), sequence (Q42656 whole entry, looked up): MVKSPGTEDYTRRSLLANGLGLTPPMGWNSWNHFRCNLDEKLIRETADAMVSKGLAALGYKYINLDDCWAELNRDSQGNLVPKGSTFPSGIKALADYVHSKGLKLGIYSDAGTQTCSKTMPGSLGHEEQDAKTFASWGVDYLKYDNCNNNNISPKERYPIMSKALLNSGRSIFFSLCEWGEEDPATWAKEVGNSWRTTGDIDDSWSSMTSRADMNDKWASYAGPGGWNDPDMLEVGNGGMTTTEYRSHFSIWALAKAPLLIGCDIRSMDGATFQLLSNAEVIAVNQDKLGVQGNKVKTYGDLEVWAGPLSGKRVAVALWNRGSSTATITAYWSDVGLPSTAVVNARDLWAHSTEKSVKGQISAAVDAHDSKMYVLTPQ
DNA dC->dU-editing enzyme APOBEC-3G (Homo sapiens), sequence (Q9HC16 whole entry, looked up): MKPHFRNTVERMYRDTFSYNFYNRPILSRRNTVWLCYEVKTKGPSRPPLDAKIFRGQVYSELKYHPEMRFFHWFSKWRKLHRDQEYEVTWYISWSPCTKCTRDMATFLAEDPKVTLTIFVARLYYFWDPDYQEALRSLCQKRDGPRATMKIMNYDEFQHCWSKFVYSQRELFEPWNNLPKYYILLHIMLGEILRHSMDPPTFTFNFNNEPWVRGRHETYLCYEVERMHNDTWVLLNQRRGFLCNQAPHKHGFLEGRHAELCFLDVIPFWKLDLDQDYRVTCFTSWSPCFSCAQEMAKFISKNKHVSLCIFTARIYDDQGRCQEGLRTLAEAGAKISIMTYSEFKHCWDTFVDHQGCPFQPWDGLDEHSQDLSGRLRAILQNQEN
Muscarinic acetylcholine receptor M1 (Rattus norvegicus), sequence (P08482 whole entry, looked up): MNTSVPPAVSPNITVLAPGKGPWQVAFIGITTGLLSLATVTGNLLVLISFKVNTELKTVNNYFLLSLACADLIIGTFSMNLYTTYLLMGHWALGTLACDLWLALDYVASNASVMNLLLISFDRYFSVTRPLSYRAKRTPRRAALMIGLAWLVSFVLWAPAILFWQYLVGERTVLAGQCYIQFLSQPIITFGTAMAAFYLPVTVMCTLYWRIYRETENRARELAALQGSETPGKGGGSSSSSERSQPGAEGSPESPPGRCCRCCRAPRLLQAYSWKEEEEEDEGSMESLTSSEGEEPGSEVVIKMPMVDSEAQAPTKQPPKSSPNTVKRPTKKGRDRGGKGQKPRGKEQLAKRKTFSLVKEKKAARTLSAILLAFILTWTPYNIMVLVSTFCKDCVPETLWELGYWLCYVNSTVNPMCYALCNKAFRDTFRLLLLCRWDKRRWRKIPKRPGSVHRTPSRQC
Glucocorticoid receptor (Homo sapiens), sequence (P04150 whole entry, looked up, the tested form may be a part): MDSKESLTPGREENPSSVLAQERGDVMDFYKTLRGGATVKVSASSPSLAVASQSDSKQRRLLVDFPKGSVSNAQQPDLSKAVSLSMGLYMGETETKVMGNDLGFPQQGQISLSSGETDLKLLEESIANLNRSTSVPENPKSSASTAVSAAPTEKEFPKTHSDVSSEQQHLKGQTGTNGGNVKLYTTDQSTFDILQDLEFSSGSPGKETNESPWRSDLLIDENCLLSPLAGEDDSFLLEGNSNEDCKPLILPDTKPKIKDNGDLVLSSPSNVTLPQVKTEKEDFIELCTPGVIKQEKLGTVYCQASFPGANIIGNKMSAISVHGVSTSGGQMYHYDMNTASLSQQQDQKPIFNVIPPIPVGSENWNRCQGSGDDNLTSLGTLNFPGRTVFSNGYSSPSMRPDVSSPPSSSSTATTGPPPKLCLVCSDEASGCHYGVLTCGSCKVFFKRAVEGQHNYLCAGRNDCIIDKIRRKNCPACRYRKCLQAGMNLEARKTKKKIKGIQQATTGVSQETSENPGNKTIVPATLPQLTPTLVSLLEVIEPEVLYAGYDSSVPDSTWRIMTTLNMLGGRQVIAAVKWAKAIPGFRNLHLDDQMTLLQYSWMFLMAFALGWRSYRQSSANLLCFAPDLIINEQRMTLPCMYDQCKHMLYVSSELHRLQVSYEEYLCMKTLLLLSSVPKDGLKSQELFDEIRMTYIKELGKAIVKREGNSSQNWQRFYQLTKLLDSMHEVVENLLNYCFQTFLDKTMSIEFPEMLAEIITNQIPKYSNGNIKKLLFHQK
Pyruvate kinase (Leishmania mexicana), sequence (Q27686 2-499 E452W): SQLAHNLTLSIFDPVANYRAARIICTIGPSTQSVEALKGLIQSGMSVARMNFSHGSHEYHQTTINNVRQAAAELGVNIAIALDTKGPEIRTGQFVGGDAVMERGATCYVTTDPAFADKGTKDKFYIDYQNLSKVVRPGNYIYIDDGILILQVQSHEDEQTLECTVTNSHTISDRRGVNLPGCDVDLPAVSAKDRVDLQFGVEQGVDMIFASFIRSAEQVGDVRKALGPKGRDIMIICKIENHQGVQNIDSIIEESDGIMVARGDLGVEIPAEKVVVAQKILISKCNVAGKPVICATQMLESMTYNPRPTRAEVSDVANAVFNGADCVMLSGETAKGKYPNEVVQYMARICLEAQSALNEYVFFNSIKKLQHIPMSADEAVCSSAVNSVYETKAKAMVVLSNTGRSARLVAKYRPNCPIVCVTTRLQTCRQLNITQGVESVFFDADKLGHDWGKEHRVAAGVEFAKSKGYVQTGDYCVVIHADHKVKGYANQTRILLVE
Cytochrome P450 3A4 (Homo sapiens), sequence (P08684 whole entry, looked up): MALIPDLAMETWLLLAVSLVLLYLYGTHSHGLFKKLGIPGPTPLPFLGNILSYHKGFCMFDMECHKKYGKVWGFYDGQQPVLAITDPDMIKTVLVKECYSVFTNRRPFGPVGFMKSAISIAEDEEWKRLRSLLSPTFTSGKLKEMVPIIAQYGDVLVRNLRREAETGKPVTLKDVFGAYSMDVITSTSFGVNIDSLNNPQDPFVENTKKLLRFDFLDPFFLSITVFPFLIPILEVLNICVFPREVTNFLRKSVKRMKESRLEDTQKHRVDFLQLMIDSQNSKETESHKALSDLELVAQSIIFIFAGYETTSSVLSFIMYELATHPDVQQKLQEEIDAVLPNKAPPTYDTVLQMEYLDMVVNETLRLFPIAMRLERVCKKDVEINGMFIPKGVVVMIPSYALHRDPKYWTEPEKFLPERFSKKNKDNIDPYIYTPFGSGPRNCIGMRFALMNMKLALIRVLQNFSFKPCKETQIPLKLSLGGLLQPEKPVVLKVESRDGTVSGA
Cytochrome P450 1A2 (Homo sapiens), sequence (P05177 whole entry, looked up): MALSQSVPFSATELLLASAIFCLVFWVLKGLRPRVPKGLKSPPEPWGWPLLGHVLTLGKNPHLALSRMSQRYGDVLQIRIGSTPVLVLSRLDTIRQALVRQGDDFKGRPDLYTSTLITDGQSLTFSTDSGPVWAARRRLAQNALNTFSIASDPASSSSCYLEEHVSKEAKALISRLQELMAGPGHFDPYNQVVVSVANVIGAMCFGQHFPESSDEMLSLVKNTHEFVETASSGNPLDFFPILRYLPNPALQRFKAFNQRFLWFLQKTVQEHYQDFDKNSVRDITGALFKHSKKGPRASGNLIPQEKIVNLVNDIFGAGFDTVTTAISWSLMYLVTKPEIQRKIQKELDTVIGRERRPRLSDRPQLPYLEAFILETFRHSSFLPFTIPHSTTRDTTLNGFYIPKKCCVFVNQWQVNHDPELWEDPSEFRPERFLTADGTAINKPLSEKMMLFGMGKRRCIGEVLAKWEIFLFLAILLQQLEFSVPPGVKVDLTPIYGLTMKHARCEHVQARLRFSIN
Rap guanine nucleotide exchange factor 3 (Homo sapiens), sequence (O95398 whole entry, looked up): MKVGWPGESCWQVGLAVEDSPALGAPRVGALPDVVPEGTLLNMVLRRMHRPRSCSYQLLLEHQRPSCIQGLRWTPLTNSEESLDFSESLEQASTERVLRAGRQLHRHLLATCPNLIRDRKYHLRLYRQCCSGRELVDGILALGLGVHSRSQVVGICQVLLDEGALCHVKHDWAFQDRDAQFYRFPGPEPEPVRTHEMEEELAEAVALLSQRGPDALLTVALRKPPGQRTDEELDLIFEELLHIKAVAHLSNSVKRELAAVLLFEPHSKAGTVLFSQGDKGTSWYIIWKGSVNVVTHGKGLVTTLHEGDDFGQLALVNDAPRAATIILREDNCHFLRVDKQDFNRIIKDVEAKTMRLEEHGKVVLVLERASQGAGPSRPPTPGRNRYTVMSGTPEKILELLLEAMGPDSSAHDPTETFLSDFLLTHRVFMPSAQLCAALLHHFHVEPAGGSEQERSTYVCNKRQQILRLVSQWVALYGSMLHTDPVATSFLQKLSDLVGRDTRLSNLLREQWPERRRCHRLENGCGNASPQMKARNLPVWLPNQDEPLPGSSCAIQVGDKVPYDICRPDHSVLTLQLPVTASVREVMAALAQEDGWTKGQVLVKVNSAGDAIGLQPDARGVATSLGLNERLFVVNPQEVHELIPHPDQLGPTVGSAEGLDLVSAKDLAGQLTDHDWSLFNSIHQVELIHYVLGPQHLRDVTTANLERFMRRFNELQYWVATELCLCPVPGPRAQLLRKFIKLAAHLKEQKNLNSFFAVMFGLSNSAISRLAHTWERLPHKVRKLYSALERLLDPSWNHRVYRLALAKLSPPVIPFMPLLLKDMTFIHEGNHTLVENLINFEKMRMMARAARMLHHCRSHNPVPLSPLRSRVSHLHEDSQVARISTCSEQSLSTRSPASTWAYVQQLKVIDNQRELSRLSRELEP
Pyruvate kinase PKM (Homo sapiens), sequence (P14618 whole entry, looked up): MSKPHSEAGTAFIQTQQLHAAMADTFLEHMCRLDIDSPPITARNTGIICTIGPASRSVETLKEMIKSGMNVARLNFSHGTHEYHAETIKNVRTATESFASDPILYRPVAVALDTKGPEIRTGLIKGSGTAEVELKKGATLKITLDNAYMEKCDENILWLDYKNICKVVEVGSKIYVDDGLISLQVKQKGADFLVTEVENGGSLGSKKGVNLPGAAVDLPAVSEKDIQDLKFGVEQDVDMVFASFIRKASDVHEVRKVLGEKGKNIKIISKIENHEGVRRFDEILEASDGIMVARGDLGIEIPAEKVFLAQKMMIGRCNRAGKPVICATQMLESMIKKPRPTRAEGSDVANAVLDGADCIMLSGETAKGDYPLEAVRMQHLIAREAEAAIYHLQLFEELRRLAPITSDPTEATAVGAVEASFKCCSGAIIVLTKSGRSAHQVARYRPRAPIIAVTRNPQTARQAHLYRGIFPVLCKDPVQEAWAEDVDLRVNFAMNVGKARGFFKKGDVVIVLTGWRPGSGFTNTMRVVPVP

CN1[C@@H]2CC[C@H]1CC(O[C@@H](c1ccccc1)c1ccc(Cl)cc1)C2 (some centres not stated)
outcome [1]: inactive | Potency [2]: inactive | activity change, negative = inhibition ([3]; at 38 µM (top of the series)): -69.3% (active) | outcome [4]: inactive | Potency [5]: > 46 µM | Potency [6]: > 46 µM | Potency [7]: inactive | Potency [8]: 1.26 µM (active) and 1.58 µM (active) | activation [9]: -9.36% | Potency [10]: 12.6 µM (active) | Potency [11]: 0.02 µM (active) | Potency [12]: 0.0126 µM (active) | outcome [13]: inactive | outcome [14]: inactive | outcome [15]: inactive | outcome [16]: inactive | outcome [17]: inactive | Potency [18]: inactive | Potency [19]: inactive | Potency [20]: inactive

CCCn1c(C)c(C(=O)c2cccc3ccccc23)c2ccccc21
Potency [2]: 2 µM (active) | Potency [5]: > 46 µM | Potency [6]: > 46 µM | outcome [21]: inactive | Potency [18]: inactive | Potency [19]: inactive | Potency [20]: inactive | Potency [22]: inactive | outcome [23]: inactive | outcome [24]: inactive

CCOC(=O)c1cc2c(cn1)[nH]c1ccccc12
outcome [1]: inactive | activity change, negative = inhibition ([3]; at 17.2 µM (top of the series)): 26.1% | outcome [4]: inactive | Potency [5]: > 20.6 µM | Potency [19]: inactive | Potency [20]: inactive

N[C@H](CCP(=O)(O)O)C(=O)O
outcome [1]: inactive | activity change, negative = inhibition ([3]; at 38 µM (top of the series)): 13.5% | outcome [4]: inactive | Potency [5]: > 46 µM | Potency [6]: > 46 µM | outcome [21]: inactive | Potency [25]: inactive | Potency [26]: inactive | outcome [27]: inactive | Potency [11]: inactive | Potency [12]: inactive | outcome [13]: inactive | outcome [14]: inactive | outcome [28]: inactive | outcome [15]: inactive | outcome [16]: inactive | outcome [17]: inactive | Potency [29]: inactive | Potency [18]: inactive | Potency [19]: inactive | Potency [20]: inactive

From PubChem BioAssay (NCATS)
